PubChem BioAssay AID1159580 (chemical genetic matrix, 2015)
Several values for one entry are separate records, joined by “and”; a condition that tells them apart may be missing. Identical values can stand only once. In all, about 5,500 compounds went through this assay and about 2,000 (36%) were called active. Inconclusive results (about 18%) are left out. Rule as the data show it: active = normalized growth mostly below about 0.91 (no sharp cut-off); inconclusive = no clear call, values can overlap the other calls; inactive = mostly above about 0.92. This is one part of the list.

Assay: chemical genetic growth profiling, strain panel (AID 1159580);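 also: tested at 20 µM; growth read once vehicle control cultures reached saturation at 30 °C; 1 = growth at the plate median or of vehicle wells; lower values mean less growth of the strain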
Conditions: S. cerevisiae deletion strains, growth OD

Measured: normalized growth

Nc1ccncc1
inactive: locus YAL013W, strain DEP1, hits give low values 1.02 and 1.01 | locus YAL021C, strain ccr4, hits give low values 0.996 | locus YAL026C, strain drs2, hits give low values 1 | locus YAL030W, strain snc1, hits give low values 0.997 | locus YAL040C, strain CLN3, hits give low values 0.997 | locus YBL061C, strain skt5, hits give low values 0.99 | locus YBR009C, strain hhf1, hits give low values 1 | locus YBR021W, strain FUR4, hits give low values 1.02 | locus YBR023C, strain chs3, hits give low values 0.993 | locus YBR171W, strain sec66, hits give low values 0.979 | locus YBR229C, strain ROT2, hits give low values 0.985 | locus YBR231C, strain swc5, hits give low values 0.994 | locus YBR279W, strain paf1, hits give low values 0.998 | locus YCL011C, strain gbp2, hits give low values 0.995 | locus YCL016C, strain dcc1, hits give low values 1 | locus YCL029C, strain bik1, hits give low values 0.973 | locus YCL061C, strain MRC1 (second series), hits give low values 1 | locus YCL061C, strain MRC1, hits give low values 0.99 | locus YCL069W, strain vba3, hits give low values 0.998 | locus YCR088W, strain abp1, hits give low values 0.981 | locus YDL005C, strain med2, hits give low values 0.991 | locus YDL035C, strain GPR1, hits give low values 1.03 | locus YDL040C, strain nat1, hits give low values 0.989 | locus YDL074C, strain BRE1, hits give low values 1.05 | locus YDL101C, strain DUN1, hits give low values 1.01 | locus YDL134C, strain PPH21, hits give low values 1.02 | locus YDL185W, strain tfp1, hits give low values 0.981 | locus YDL192W, strain arf1, hits give low values 0.98 | locus YDR001C, strain nth1, hits give low values 0.991 | locus YDR069C, strain doa4, hits give low values 1 | locus YDR101C, strain arx1, hits give low values 0.972 | locus YDR137W, strain rgp1, hits give low values 1 | locus YDR150W, strain NUM1, hits give low values 1.02 | locus YDR159W, strain sac3, hits give low values 1 | locus YDR162C, strain NBP2, hits give low values 1.01 | locus YDR195W, strain ref2 1.01 | locus YDR297W, strain sur2, hits give low values 1 | locus YDR318W, strain mcm21, hits give low values 0.955 | locus YDR334W, strain swr1, hits give low values 0.997 | locus YDR335W, strain msn5, hits give low values 0.997 | locus YDR363W, strain ESC2, hits give low values 1.01 | locus YDR388W, hits give low values 0.965 | locus YDR392W, strain spt3, hits give low values 0.994 | locus YDR502C, strain sam2, hits give low values 0.968 | locus YEL003W, strain gim4, hits give low values 1 | locus YEL037C, strain rad23, hits give low values 0.989 | locus YEL061C, strain CIN8 (second series), hits give low values 0.994 | locus YEL061C, strain CIN8, hits give low values 1.01 | locus YER002W, strain NOP16, hits give low values 1.01 | locus YER015W, strain faa2, hits give low values 0.995 | locus YER016W, strain bim1, hits give low values 0.995 | locus YER110C, hits give low values 0.973 | locus YER111C, strain swi4, hits give low values 0.987 | locus YER155C, strain BEM2 (second series), hits give low values 0.947 | locus YER155C, strain BEM2, hits give low values 1.01 | locus YER167W, strain BCK2, hits give low values 1.02 | locus YFR010W, strain ubp6, hits give low values 0.996 | locus YGL078C, strain dbp3, hits give low values 0.982 | locus YGL086W, strain mad1, hits give low values 0.975 | locus YGL167C, strain pmr1, hits give low values 0.992 | locus YGL173C, strain kem1, hits give low values 0.99 | locus YGL227W, strain vid30, hits give low values 0.98 | locus YGL240W, strain doc1, hits give low values 1 | locus YGL248W, strain PDE1, hits give low values 1.02 | locus YGL253W, strain hxk2, hits give low values 1 | locus YGR078C, strain PAC10, hits give low values 1.02 and 1.01 | locus YGR135W, strain pre9, hits give low values 0.971 | locus YGR229C, strain SMI1, hits give low values 1.01 and 1 | locus YGR252W, strain gcn5, hits give low values 0.92 | locus YHR013C, strain ard1, hits give low values 0.999 | locus YHR027C, strain rpn1, hits give low values 0.998 | locus YHR030C, strain SLT2, hits give low values 1.01 and 0.98 | locus YHR079C, strain IRE1 (second series), hits give low values 0.965 | locus YHR079C, strain IRE1, hits give low values 0.961 | locus YHR094C, strain hxt1, hits give low values 0.974 | locus YHR129C, strain ARP1, hits give low values 1.01 | locus YHR142W, strain chs7, hits give low values 0.993 | locus YHR200W, strain rpn10, hits give low values 0.96 | locus YIL066C, strain RNR3, hits give low values 1.03 | locus YIL073C, strain SPO22, hits give low values 0.993 | locus YIL125W, strain kgd1, hits give low values 0.991 | locus YIR030C, strain dcg1, hits give low values 0.975 | locus YJL092W, strain hpr5, hits give low values 0.99 | locus YJL095W, strain BCK1 (second series), hits give low values 0.991 | locus YJL095W, strain BCK1, hits give low values 0.978 and 0.981 | locus YJL115W, strain asf1, hits give low values 0.984 | locus YJL129C, strain trk1, hits give low values 0.988 | locus YJL134W, strain LCB3, hits give low values 1.01 | locus YJL154C, strain vps35, hits give low values 0.992 | locus YJL164C, strain tpk1, hits give low values 1.01 | locus YJL166W, strain qcr8, hits give low values 0.989 | locus YJL168C, strain set2, hits give low values 0.963 | locus YJL187C, strain SWE1 (second series), hits give low values 1.03 | locus YJL187C, strain SWE1, hits give low values 1 | locus YJR043C, strain POL32, hits give low values 1 | locus YJR066W, strain TOR1, hits give low values 0.917
